# Bioassay records: PubChem, National Center for Advancing Translational Sciences (NCATS)
# Only some compounds are listed: those with a hit (about 7.4% of all), similar ones and a draw of the others.
# ELG1 genotoxic – induces genotoxicity in HEK293T cells with luciferase-tagged ELG1; HEK293T ELG1-luciferase reporter, luminescence, 16 h; Potency, µM (doses to about 46 µM), without a hit: at the highest dose activity change, positive = activation, usual class: activators; 330,000 tested, 1.3% active; AID 504466; note: % of control where 0% means no effect; nearly all actives have a fitted effect of over 60% in size
#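 Step 1: seed 2,000 HEK293T ELG1-luciferase cells per well. Step 2: add compound or DMSO, incubate 16 hr at 37 °C. Step 3: ONE-Glo, 30 min at room temperature, read luminescence.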
# SMN2 splice enh – enhancers of SMN2 splice variant expression | Potency, µM (highest dose often 46.1 µM), without a hit: at the highest dose activity change, positive = activation, most hits filed as activators | HEK293 SMN2-luciferase splicing reporter, luminescence, 30-36 h | AID 1458 | 210,000 tested, 2.8% active; note: % of control where 0% means no effect; nearly all actives have a fitted effect of over 55% in size
#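 qHTS luciferase splicing reporter: luminescence rises when SMN2 exon 7 is included in transfected HEK293 cells. Compound exposure lasted 30-36 h at 37C, with 4.5 mM final sodium butyrate as control, followed by a ONE-Glo read.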
# Rab9 prom act – activators of Rab9 promoter; Huh7 Rab9 promoter-luciferase reporter, luminescence, 24 h; Potency, µM (highest dose often 9.22 µM), for the others: at the top dose activation, negative = inhibition, hits mostly activators; 320,000 tested, 2.8% active; AID 485297; note: % of control where 0% means no effect; nearly all actives have a fitted effect of over 60% in size
#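 Huh7 cells stably carrying Rab9 promoter–luciferase reporter, plated 1500 cells/well, compound added after 2 h and incubated 24 h at 37 °C; luciferase luminescence then read after 10 min with detection reagent.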
# NPC1 prom act – activates the NPC1 promoter; 320,000 tested, 2.4% active; Huh7 NPC1 promoter luciferase reporter, 24 h; Potency, µM (doses to about 9.22 µM), for the others: top-dose activation, actives largely listed as activators; note: % of control where 0% means no effect; nearly all actives have a fitted effect of over 60% in size
#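 Huh7 cells stably carrying NPC1 promoter–luciferase, plated in Opti-MEM with 10% FBS for 2 h, were exposed to compound in DMSO for 24 h at 37 °C; luciferase reagent was added for 10 min and luminescence read.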
# FLuc counter – counter-screen for miR-21 project: firefly luciferase inhibitors or activators; P08659; purified FLuc, Km substrates, luminescence inhibition; Potency, µM (doses to about 57.5 µM), without a hit: at the top dose activity change, negative = inhibition, usual class: inhibitors; 360,000 tested, 6.9% active; AID 588342;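 note: plate controls were vehicle for no effect and reference inhibitor for full effect; nearly all actives have a fitted effect of over 55% in size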
# Target sequence (P08659 whole entry, looked up): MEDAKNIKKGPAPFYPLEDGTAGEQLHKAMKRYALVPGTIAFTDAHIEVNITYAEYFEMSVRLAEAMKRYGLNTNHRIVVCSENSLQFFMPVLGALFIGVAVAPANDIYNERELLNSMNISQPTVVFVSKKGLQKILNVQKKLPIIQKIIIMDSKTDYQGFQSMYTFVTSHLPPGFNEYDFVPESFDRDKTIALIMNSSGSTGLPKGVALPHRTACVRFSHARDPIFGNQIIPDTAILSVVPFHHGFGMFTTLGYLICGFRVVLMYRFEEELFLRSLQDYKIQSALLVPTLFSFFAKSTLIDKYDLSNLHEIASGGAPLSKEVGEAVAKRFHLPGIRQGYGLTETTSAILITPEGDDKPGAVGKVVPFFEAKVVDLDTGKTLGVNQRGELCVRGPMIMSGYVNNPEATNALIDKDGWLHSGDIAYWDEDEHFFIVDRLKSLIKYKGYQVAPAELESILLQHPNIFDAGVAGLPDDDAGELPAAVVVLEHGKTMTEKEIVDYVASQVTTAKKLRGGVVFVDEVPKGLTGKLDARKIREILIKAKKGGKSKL
#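 Purified P. pyralis luciferase (10nM final) with 10uM D-luciferin and 10uM ATP (Km levels) in 50mM Tris acetate pH 7.5, 10mM Mg acetate, 0.01% Tween-20, 0.05% BSA; qHTS 6-point titration, ~60 µM downward; luminescence read.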
# An asterisk follows results filed as active; ? = inconclusive; / = no result shown; [ ] = remark or other dose. Calls come from the whole dose curve; as a rule, active = well fitted curve in the direction sought with a large enough effect; inconclusive = small, poorly fitted or top-dose-only effect, or another doubt; inactive = no such curve, though single readings can be large; an effect the other way counts as inactive or inconclusive. Potency is the fitted concentration of half-maximal effect.
SMILES,ELG1 genotoxic,SMN2 splice enh,Rab9 prom act,NPC1 prom act,FLuc counter
O=C(Nc1cc(Cl)ccc1O)C1CC(c2ccccc2Cl)=NO1 (centres undefined),-1.6%,/,2.9%,-0.6%,1.1%
COc1ccc(NC(=O)COc2cccc(C(F)(F)F)c2)cn1,2.9%,/,-1.9%,-0.5%,2.9%
COCCNC(=O)/C(C#N)=C/c1ccc(C(=O)O)cc1,-1.8%,-1.7%,0.4%,-2.6%,3.5%
O=C(Nc1cccc(O)c1)C1CC(c2ccc(Cl)cc2)=NO1 (centres undefined),-1.8%,/,7.9%,-6.1%,1.2%
O=C(N/N=C/c1ccccn1)c1ccc(N/N=C/c2ccccn2)cc1,-3.2%,14.1µM*,2.24µM*,22.7%,2.39µM*
COc1ccc(-c2cc(C(=O)N3CCOCC3)c3cc(C)ccc3n2)cc1,1.8%,1.2%,0.2%,5.0%,16.9µM*
CCOc1ccc(-c2cccc(NC(=O)COc3ccccc3)c2)nn1,-0.9%,/,3.1%,-1.2%,15.1µM*
COc1cc(C)cc(OC)c1/C=C\C(=O)O,/,-49.9%[9.22 µM],/,/,/
O=C(Nc1ccc(F)c(Cl)c1)c1cc(S(=O)(=O)N2CCc3ccccc3C2)ccc1F,/,/,/,/,-2.3%
CS(=O)(=O)N1CCc2cc(C(=O)OCC(=O)c3ccccc3)ccc21,12.6µM*,-3.7%,3.55µM*,3.16µM*,4.78µM*
COc1ccc(-c2csc(/C(C#N)=C\c3ccc(O)c([N+](=O)[O-])c3)n2)cc1OC,-6.3%,/,-1.1%,7.3%,15.1µM*
NC(=S)N/N=C/c1c[nH]c2ccc(OCc3ccccc3)cc12,-6.6%,/,0.4%,-2.1%,21.3µM*
Nc1[nH]n(-c2ccccc2)c(=O)c1N=Nc1ccc2ncsc2c1,0.2%,/,21.8%,19.9%,19µM*
CCOc1ccccc1Nc1nc2ccccc2n1C(C)C,-0.3%,-21.0%,-1.6%,-2.1%,?
CCN(CC(=O)Nc1ccc(OC)cc1)C(=O)c1ccc2[nH]c3c(c2c1)CC(C)CC3 (centres undefined),-8.2%,/,-5.5%,-3.5%,/
Cc1ccc2c(c1)sc(-c1ccc(N(C)C)cc1)[n+]2C,1.9%,/,-38.6%,-31.3%,12µM*
CCCOc1ccc(/C=N/NC(=O)c2nnn(-c3nonc3N)c2-c2cccs2)cc1OC,-9.2%,/,-1.8%,15.4%,10.7µM*
Cn1c(=Nc2ccccc2)sc2ccccc21,?,-19.9%,24.0%,14.1%,21.3µM*
Cc1ccc(-n2ncc3c(N4CCC(Cc5ccccc5)CC4)ncnc32)cc1C,/,/,/,/,-2.1%
Nc1ccccc1-c1nc2ccccc2c(=O)o1,0.9%,/,17.4%,7.9%,10.7µM*
Brc1ccc(-c2nnc(Cc3ccccc3)o2)cc1,20.6µM*,/,?,3.55µM*,10.7µM*
COc1ccccc1C(=O)COC(=O)CNS(=O)(=O)c1ccc(C)c(C)c1,-5.8%,/,-3.8%,-2.2%,0.4%
N#C/C(=C\c1ccc(O)c([N+](=O)[O-])c1)c1nc2ccccc2s1,-8.7%,-57.8%,0.2%,-1.6%,13.5µM*
CN(C)c1ccc(-c2nc3ccccc3n2C)cc1,?,0.631µM*,0.224µM*,0.316µM*,0.269µM*
O=C(N/N=C/c1ccco1)c1cc(-c2cccc3ccccc23)n[nH]1,8.9%,-15.1%,-2.6%,22.5%,16.9µM*
SMILES,ELG1 genotoxic,SMN2 splice enh,Rab9 prom act,NPC1 prom act,FLuc counter
CCOc1ccc(C(=O)NC(C)CCc2ccccc2)cc1 (centres undefined),1.0%,/,7.3%,4.9%,-0.5%
COc1ccccc1CC(=O)O/N=C(\N)c1ccccn1,5.6%,/,21.4%,0.6%,-17.4%
O=C(O)c1cccc(NC(=O)C2C3C=CC(C3)C2C(=O)OCC(F)(F)C(F)F)c1 (centres undefined),5.8%,-6.7%,4.9%,-2.3%,16.9µM*
COc1ccccc1-c1nc2cc(NC(=O)c3ccccc3Cl)ccc2o1,/,10.6%,/,/,5.36µM*
O=C(NCCSCc1ccco1)Nc1ccc(Cl)cc1,/,?,/,/,10.7µM*
CCC(Oc1ccccc1)C(=O)N(CC)CC(=O)NCc1ccc(F)cc1 (centres undefined),1.6%,/,-4.0%,0.7%,7.4%
CCc1nn(CC(=O)N2CCCCC2)c(=O)c2cc3sccc3n12,/,-1.7%,/,/,-6.2%
CN(C)c1ccc(/C=N/NC(=O)c2cnc3ccccc3c2)cc1,7.5%,/,2.0%,12.2%,?
Cc1ccc(Nc2nc(CSc3nnnn3-c3ccccc3)cs2)cc1,/,-9.4%,/,/,16.9µM*
CCC(=O)NCCc1nc2cc(NC(=O)c3ccc(F)cc3)ccc2n1C,7.3µM*,/,2.82µM*,1.26µM*,16.9µM*
Cn1c(=O)c2[nH]c([C@@H]3CC(=O)C[C@H](c4nc5c([nH]4)c(=O)n(C)c(=O)n5C)N3)nc2n(C)c1=O,/,-3.5%[9.22 µM],/,/,/
COc1ccc2c(c1)O[C@@H](c1ccc3c(c1)OCO3)[C@H](OC(=O)NCc1ccc3c(c1)OCO3)C2=O,/,6.4%,/,/,/
Cc1csc2nc(CSc3nc4ccccc4o3)c(Br)n12,2.91µM*,?,2.51µM*,3.55µM*,8.49µM*
CCOC(=O)c1sc(N)c(C(=O)Nc2ccccc2)c1C,17.1%,/,2.82µM*,21.8%,?
CCOC(=O)c1sc(=NC(=O)c2cccc(OC)c2)n(C)c1C,14.7%,/,1.58µM*,3.55µM*,?
Cc1ccc(-n2ncc3c(NCCCN(C)C)ncnc32)cc1Cl,/,/,/,/,13.5µM*
Oc1ccc2c(c1)oc1cc(O)ccc12,10.9%,?,0.1%,-1.5%,19µM*
CC(O)CNc1ccc(-c2nn(C)c(=O)c3ccccc23)cc1[N+](=O)[O-] (centres undefined),?,4.3%,-5.7%,-2.4%,-4.1%
COC(=O)c1c(NC(=O)CCCC(=O)O)sc(C)c1C,0.5%,-12.3%,-0.8%,-2.6%,7.5%
CCc1nn(CC(=O)NC(C)C)c(=O)c2cc3cc(F)ccc3n12,/,-2.9%,/,/,-0.9%
CC(C)c1cc2cc3ccc(=O)oc3cc2o1,?,/,?,?,12µM*
